Counter-ions that a name gives are not always drawn.

This note sets out measurements from the supplement of paper PMC9950053.

The experiment deals with Danio rerio larvae (5 dpf). As to the kind of experiment: startle (activity period 16 minus period 15, 20-s interval sound) minus DMSO control (percentage points); higher = stronger startle response than DMSO larvae. Conditions: 10 µM; exposure time: 3 h pre-incubation + 3 h imaging. How it is done: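 Wild-type 5 dpf zebrafish larvae (n=48 per drug, 96-well plates, 28.5 °C) were exposed to Tocris FDA-approved library compounds at 10 µM (0.1% DMSO) for 3 h before and 3 h during imaging. Images were taken every 6 s during visual (moving coloured lines) and acoustic stimuli, and larvae were tracked with the DeepLabCut-based Z-LaP Tracker. Each behavioural measure is the treated-group mean minus the DMSO vehicle control mean (n=844), in percentage points. This mapping covers compounds with 4-character plate codes.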
For the compound `CCc1c2c(nc3ccc(OC(=O)N4CCC(N5CCCCC5)CC4)cc13)-c1cc3c(c(=O)n1C2)COC(=O)[C@]3(O)CC`, the startle stood at 0.964. For `CN/C(=N\CCSCc1nc[nH]c1C)NC#N` [Cimetidine] the value was 5.75. The result for `COC(c1ccccc1)(c1ccccc1)[C@H](Oc1nc(C)cc(C)n1)C(=O)O` [Ambrisentan] reads 6.56; that for `CCN(CC)CCNC(=O)c1c(C)[nH]c(/C=C2\C(=O)Nc3ccc(F)cc32)c1C` [Sunitinib malate], -2.14. The result for `CO[C@H]1/C=C/O[C@@]2(C)Oc3c(C)c(O)c4c(O)c(c5c(nc6cc(C)ccn65)c4c3C2=O)NC(=O)/C(C)=C\C=C\[C@H](C)[C@H](O)[C@@H](C)[C@@H](O)[C@@H](C)[C@H](OC(C)=O)[C@@H]1C` [Rifaximin] reads 1.18. For the compound `Nc1nc(NC2CC2)c2ncn([C@H]3C=C[C@@H](CO)C3)c2n1` [Abacavir hemisulfate], the startle was 6.4. For `CN1CC(=O)N2[C@H](c3ccc4c(c3)OCO4)c3[nH]c4ccccc4c3C[C@@H]2C1=O` [Tadalafil] the value was 8.43. For `CC(C)C(=O)OCC(=O)[C@@]12O[C@H](C3CCCCC3)O[C@@H]1C[C@H]1[C@@H]3CCC4=CC(=O)C=C[C@]4(C)[C@H]3[C@@H](O)C[C@@]12C` [Ciclesonide] the value was -5.21. The result for `COc1cccc2c1C(=O)c1c(O)c3c(c(O)c1C2=O)C[C@@](O)(C(=O)CO)C[C@@H]3O[C@H]1C[C@H](N)[C@H](O)[C@H](C)O1` [Doxorubicin hydrochloride] reads 3.54; that for `CCCCNc1cc(C(=O)O)cc(S(N)(=O)=O)c1Oc1ccccc1` [Bumetanide], 3.28; that for `CCCCCOC(=O)Nc1nc(=O)n([C@@H]2O[C@H](C)[C@@H](O)[C@H]2O)cc1F` [Capecitabine], 1.06. In the case of `CCOc1nc2cccc(C(=O)O)c2n1Cc1ccc(-c2ccccc2-c2nnn[nH]2)cc1` [Candesartan], the startle was determined as 11.2. For `CCOC(=O)[C@H](CCc1ccccc1)N[C@H]1CCc2ccccc2N(CC(=O)O)C1=O` [Benazepril hydrochloride] the value was -0.0488; for `Clc1ccccc1C(c1ccccc1)(c1ccccc1)n1ccnc1` [Clotrimazole], 4.43; for `Cc1nnc(C(C)C)n1C1C[C@H]2CC[C@@H](C1)N2CC[C@H](NC(=O)C1CCC(F)(F)CC1)c1ccccc1` (stereo in doubt) [Maraviroc], -4.84. For `Brc1c(NC2=NCCN2)ccc2nccnc12` the value was -5.57. The result for `O=C(NCC1CCCCN1)c1cc(OCC(F)(F)F)ccc1OCC(F)(F)F` (stereo not given) [Flecainide acetate] reads 4.84; that for `CCN(Cc1ccncc1)C(=O)C(CO)c1ccccc1` (stereo not given) [Tropicamide], -6.79. Consider `C[C@]12CC[C@@H]3c4ccc(O)cc4C[C@@H](CCCCCCCCC[S+]([O-])CCCC(F)(F)C(F)(F)F)[C@H]3[C@@H]1CC[C@@H]2O` (stereo not given in full), for which the startle is -0.0663.

Turning to `CCOC(=O)C1=C(C)NC(C)=C(C(=O)OC)C1c1cccc(Cl)c1Cl` (stereo not given) [Felodipine], the startle is 7.93. Consider `COCCCOc1cc(C[C@@H](C[C@H](N)[C@@H](O)C[C@H](C(=O)NCC(C)(C)C(N)=O)C(C)C)C(C)C)ccc1OC` [Aliskiren hemifumarate], for which the startle was 0.496.

Regarding `CC[C@H](C)C(=O)O[C@H]1C[C@@H](C)C=C2C=C[C@H](C)[C@H](CC[C@@H]3C[C@@H](O)CC(=O)O3)[C@H]21` [Lovastatin], the startle is -1.2. For `CCOc1ccccc1OCCN[C@H](C)Cc1ccc(OC)c(S(N)(=O)=O)c1` [Tamsulosin hydrochloride], the startle amounted to 1.92. The result for `COc1cc2nc(N3CCN(C(=O)c4ccco4)CC3)nc(N)c2cc1OC` [Prazosin hydrochloride] reads 4.64; that for `Cc1ccc(N(CC2=NCCN2)c2cccc(O)c2)cc1` [Phentolamine Mesylate], -2.8; that for `CCOC(=O)C1=C(COCCN)NC(C)=C(C(=O)OC)C1c1ccccc1Cl` (stereo not given) [Amlodipine besylate], 0.141.

As to `OC(CNCC(O)C1CCc2cc(F)ccc2O1)C1CCc2cc(F)ccc2O1` (stereo not given) [Nebivolol hydrochloride], the startle is -4.81.

Take `CCCN(CCc1cccs1)[C@H]1CCc2c(O)cccc2C1` [Rotigotine hydrochloride]: the startle was -5.79. The result for `COc1ccc([C@@H]2Sc3ccccc3N(CCN(C)C)C(=O)[C@@H]2OC(C)=O)cc1` [Diltiazem hydrochloride] reads 1.21. The result for `CCC(C)(C)C(=O)O[C@H]1C[C@@H](C)C=C2C=C[C@H](C)[C@H](CC[C@@H]3C[C@@H](O)CC(=O)O3)[C@H]21` [Simvastatin] reads 3.93; that for `COc1ccccc1OCCNCC(O)COc1cccc2[nH]c3ccccc3c12` (stereo not given) [Carvedilol], 3.72.

As to `CC(C)c1nc(CN(C)C(=O)N[C@H](C(=O)N[C@@H](Cc2ccccc2)C[C@H](O)[C@H](Cc2ccccc2)NC(=O)OCc2cncs2)C(C)C)cs1` [Ritonavir], the startle is 1.44. The result for `CC(C)n1c(/C=C/C(O)CC(O)CC(=O)O)c(-c2ccc(F)cc2)c2ccccc21` (stereo not given) [Fluvastatin sodium] reads 3.68; that for `CCC(=O)O[C@]1(C(=O)SCF)[C@H](C)C[C@H]2[C@@H]3C[C@H](F)C4=CC(=O)C=C[C@]4(C)[C@@]3(F)[C@@H](O)C[C@@]21C` [Fluticasone propionate], -2.41.

With `Cc1cccc(C)c1OCC(C)N` (stereo not given) [Mexiletine hydrochloride], the startle turned out to be 0.959. The result for `COc1c(C)c2c(c(O)c1C/C=C(\C)CCC(=O)O)C(=O)OC2` [Mycophenolic acid] reads 3.04.

With `CC(=O)NC[C@H]1CN(c2ccc(N3CCOCC3)c(F)c2)C(=O)O1` [Linezolid], the startle worked out at 2.73.

For `OCCOCCN1CCN(C2=Nc3ccccc3Sc3ccccc32)CC1` [Quetiapine hemifumarate], the startle is -0.888. The result for `COc1cc2ncnc(Nc3ccc(F)c(Cl)c3)c2cc1OCCCN1CCOCC1` [Iressa] reads -1.42; that for `Cc1ccc(NC(=O)c2ccc(CN3CCN(C)CC3)cc2)cc1Nc1nccc(-c2cccnc2)n1` [Imatinib mesylate], 5.71.
